The supplement of paper PMC6555819

Experiments:
Assay in all cases: PBM binding z-score (relative to random genomic background probes); higher = stronger binding; sequences stand for … in GC…GCGATTGACAGCGTAGAATGAAGG
[1] = tested on: FXR:RXRa (NR concentration 270 nM, RXRa partner concentration 90 nM)
Procedure, shortened: (§1)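 Binding z-scores were set against random background probes. The data came from custom Agilent 4×180K protein-binding microarrays carrying double-stranded probes with 34-nt variable regions, incubated 1 h with ligand-free nuclear receptor dimers. Partner-specific antibodies detected binding, and scanned fluorescence was regression-normalized.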

[2] = tested on: LXRa:RXRa (NR concentration 270 nM, RXRa partner concentration 90 nM)
Procedure, shortened: as §1

[3] = tested on: LXRa homodimer (NR concentration 270 nM)
Procedure, shortened: as §1

[4] = tested on: LXRb:RXRa (NR concentration 270 nM, RXRa partner concentration 90 nM)
Procedure, shortened: as §1

[5] = tested on: LXRb homodimer (NR concentration 270 nM)
Procedure, shortened: as §1

[6] = tested on: PPARa:RXRa (NR concentration 270 nM, RXRa partner concentration 90 nM)
Procedure, shortened: as §1

[7] = tested on: PPARg:RXRa (NR concentration 180 nM, RXRa partner concentration 90 nM)
Procedure, shortened: as §1

[8] = tested on: PPARg:RXRa 270nM:90nM, anti-RXR (NR concentration 270 nM, RXRa partner concentration 90 nM)
Procedure, shortened: as §1

[9] = tested on: PPARg:RXRa 30nM:10nM, anti-RXR (NR concentration 30 nM, RXRa partner concentration 10 nM)
Procedure, shortened: as §1

[10] = tested on: PPARg:RXRa 90nM:30nM, anti-RXR (NR concentration 90 nM, RXRa partner concentration 30 nM)
Procedure, shortened: as §1

[11] = tested on: PPARg:RXRa DBDmut IVT, anti-RXR (DBD mutation: RXRa K156A/R161A, NR concentration 270 nM, RXRa partner concentration 90 nM)
Procedure, shortened: as §1

[12] = tested on: PPARg:RXRa IVT, anti-PPARg (NR concentration 270 nM, RXRa partner concentration 90 nM)
Procedure, shortened: as §1

[13] = tested on: PPARg DBDmut:RXRa IVT, anti-PPARg (DBD mutation: PPARg1 K132A/R137A, NR concentration 270 nM, RXRa partner concentration 90 nM)
Procedure, shortened: as §1

[14] = tested on: PPARg DBDmut IVT, anti-PPARg (DBD mutation: PPARg1 K132A/R137A, NR concentration 270 nM)
Procedure, shortened: as §1

[15] = tested on: PPARg homodimer (NR concentration 180 nM)
Procedure, shortened: as §1

[16] = tested on: PXR:RXRa (NR concentration 270 nM, RXRa partner concentration 90 nM)
Procedure, shortened: as §1

[17] = tested on: PXR homodimer (NR concentration 270 nM)
Procedure, shortened: as §1

[18] = tested on: RARa:RXR (NR concentration 270 nM, RXRa partner concentration 90 nM)
Procedure, shortened: as §1

[19] = tested on: RARa homodimer (NR concentration 270 nM)
Procedure, shortened: as §1

[20] = tested on: RARb:RXRa (NR concentration 270 nM, RXRa partner concentration 90 nM)
Procedure, shortened: as §1

Row | Sequence | PBM binding z-score [1] | PBM binding z-score [2] | PBM binding z-score [3] | PBM binding z-score [4] | PBM binding z-score [5] | PBM binding z-score [6] | PBM binding z-score [7] | PBM binding z-score [8] | PBM binding z-score [9] | PBM binding z-score [10] | PBM binding z-score [11] | PBM binding z-score [12] | PBM binding z-score [13] | PBM binding z-score [14] | PBM binding z-score [15] | PBM binding z-score [16] | PBM binding z-score [17] | PBM binding z-score [18] | PBM binding z-score [19] | PBM binding z-score [20]
1 | CATACAGTGTCAGCTAGGCCAGAGTAGGGACGGC | -0.279 | -0.284 | -0.667 | -0.652 | 0.0378 | -0.3 | 0.467 | -0.284 | -0.315 | -0.243 | -0.0696 | 0.608 | 0.171 | -0.0038 | -0.0558 | -0.453 | -0.457 | -0.228 | 0.038 | 1.04
2 | ACTAGCAGGCCAAGTTAGGGTCACTCAAACAAAG | 1.87 | 1.73 | -0.142 | 2.55 | -0.86 | 3.36 | 0.753 | 1.38 | -0.00931 | 1.07 | 0.489 | 1.32 | 0.153 | -0.603 | 1.07 | 3 | 0.292 | 3.73 | -0.482 | 2.86
3 | TCTTGTAGATCAATAGAGGTTCAGAAAGTGCGCT | 0.408 | 0.78 | -0.0503 | 0.293 | -0.193 | 0.663 | -0.13 | 1.35 | 2.81 | 2.47 | 1.62 | 0.382 | 0.0591 | 1.1 | -0.371 | 1.06 | 0.746 | 0.485 | 0.189 | 0.0734
4 | GCTTGTAGATCAAGGTTAAGAAAGACTAAGCTAA | 0.0354 | 0.884 | -0.55 | 0.55 | -0.627 | 1.56 | 1.01 | 2.05 | 0.29 | 1.56 | 0.698 | 1.3 | -0.233 | 0.273 | 0.452 | 0.314 | -0.212 | 0.726 | -0.0899 | 0.759
5 | AATACAGGGTCATCGTAGGCGAGAGTACGCACAG | 7.5 | 6.16 | 2.08 | 4.6 | 1.54 | 5.94 | 6.58 | 6.21 | 2.48 | 4.92 | 2.84 | 4.14 | 3.29 | 1.01 | 2.21 | 4.29 | 1.03 | 5.1 | 1.25 | 4.37
6 | ATCTCTAGGTAAGACTCAGTTCAGTCAAGAACGC | 0.474 | 0.647 | 0.721 | 0.685 | 0.923 | 0.293 | 0.116 | 0.136 | 0.155 | 0.184 | 1.92 | 1.14 | 0.571 | 0.277 | 1.18 | 1.32 | 1.41 | 0.474 | 1.34 | 0.511
7 | AGAACGAGGGAACGCTGAGTTGATAGCAGAGTAG | -0.288 | -0.46 | -0.611 | -0.674 | -0.803 | -0.499 | 0.464 | -0.265 | -0.0206 | -0.332 | 0.157 | 0.0104 | -0.0244 | -0.171 | -0.732 | -0.323 | -0.229 | -0.613 | 0.201 | -0.517
8 | CGTCCAAGGCCAGCAGGTCAGTGAAAGCGACGTG | 0.378 | 0.0811 | -0.472 | -0.00321 | -1.05 | 0.83 | -0.215 | -0.182 | -0.911 | -0.203 | 0.153 | -0.0441 | -0.768 | -0.983 | 0.0229 | 0.29 | -0.389 | 0.692 | -1.23 | 2.36
9 | ATATGTAGGTGATCGGGTCATTCAGTTTGCGCAT | 1.36 | 1.47 | 0.268 | 1.79 | 0.875 | 4.72 | 6.45 | 5.32 | 3.24 | 5.22 | 7.23 | 7.11 | 1.94 | 2.7 | 1.86 | 3.27 | 6.72 | 2.77 | 0.81 | 2.01
10 | CAAACTAGCTCAAGAGGTCAAAGTCCGCTTCCCG | 4.69 | 5.44 | 5.42 | 5.16 | 1.67 | 5.04 | 1.65 | 3.87 | 1.52 | 2.88 | 0.982 | 2.06 | 0.545 | 0.408 | 2.37 | 5.37 | 1.87 | 5.13 | 1.34 | 3.96
11 | CTGACTGGGGCAAAGGTTACCATACTCAGTACGA | 1.83 | 1.87 | -0.166 | 3.05 | -0.352 | 6.09 | 11.3 | 9.42 | 9.13 | 10.2 | 6.27 | 6.51 | 0.767 | 0.374 | 1.19 | 2.61 | 0.266 | 4.17 | 0.228 | 2.67
12 | CCTTACGGGTCACTGACACGTTATAGCATTTGGA | 5.87 | 3.87 | 0.355 | 3.38 | 0.0224 | 5.4 | 4.48 | 4.55 | 1.45 | 3.25 | 3.57 | 3.64 | 1.42 | 0.499 | 1.94 | 3.1 | 0.171 | 3.98 | 0.948 | 3.99
13 | CCTATCAGGCCAATCTGGGTCACTCAAGGCTTGA | 0.68 | 1.71 | -0.155 | 1.02 | 0.106 | 3.29 | 2.26 | 2.47 | 0.43 | 1.76 | 4.25 | 5.29 | 0.637 | -0.095 | 1.45 | 1.27 | -0.29 | 2.62 | 0.00198 | 1.75
14 | CCTTACGGGTCACTGACAGGTTATACCATTTGGA | 4.86 | 4.42 | 0.698 | 3.61 | -0.46 | 5.07 | 4.22 | 4.39 | 1.45 | 3.05 | 3.69 | 3.72 | 0.775 | 0.106 | 2.46 | 3.75 | 0.348 | 4.53 | 1.11 | 4.14
15 | CCGACTGGGGCAAAGGTTCCCATACTCAGTACGA | -0.153 | -0.12 | -0.431 | -0.0438 | -1.02 | 3 | 7.57 | 6.87 | 6.55 | 6.97 | 4.43 | 4.51 | -0.428 | -0.816 | -0.0222 | -0.128 | -0.291 | 0.588 | 0.117 | 0.831
